CHT inh = inhibits the human high affinity choline transporter; Q9GZV3; CHT-expressing cells, membrane potential dye, choline response; stronger effect = lower value; B-score at 10 µM; 310,000 tested, 0.86% active; AID 488975;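 active = B-score over 3 SD under the library average, and starting fluorescence ratio not unusually high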;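 note: choline stimulus applied at its EC90 after an EC20 pre-addition; B-score computed on integrated fluorescence ratio after choline addition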
CHT PAM = human CHT allosteric activation. AID 488977. CHT-expressing cells, membrane potential dye, choline EC20; stronger effect = higher value; LV-AA mutant CHT in HEK293 cells. B-score at 10 µM. Q9GZV3. 310,000 tested, 0.49% active;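 active = initial fluorescence not abnormally high and integrated response B-score, plate-corrected, over 3 SD above library mean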
Kir21 block = inhibitors of mouse Kir2.1 inward-rectifier potassium channel; P35561; HEK293-Kir2.1, FluxOR thallium flux fluorescence; stronger effect = lower value; B-score at 10 µM; 310,000 tested, 0.85% active; AID 1672;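 active = fluorescence ratio B-score at or below minus 3 SD of library scores, with starting-brightness B-score within 2 SD, cut at about -4.2 in these data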;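 note: channel flux triggered by added potassium and thallium sulfate stimulus; B-score of peak minus minimum fluorescence over baseline after thallium stimulus; more negative B-score means stronger Kir2.1 block with less thallium influx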
TAG inh = triacylglycerol accumulation inhibition; H9c2 cells, Nile Red lipid (TAG) fluorescence; cells loaded with 200 µM oleic acid; inhibition, % at 12.5 µM; 230,000 tested, 0.66% active;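 active = pattern-corrected inhibition of lipid staining of at least 50% with the nuclear-stain viability signal not falling by more than 50%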
hERG inh = counter-screen for Kir2.1 inhibitors: effect on human hERG. shares compounds with Kir21 block. hERG-expressing cells, thallium flux. inhibition, % at 10 µM. 320 tested, 20% active. AID 2236;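 note: host cells are CHO cells stably expressing hERG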
Target sequence (Q12809 whole entry, looked up): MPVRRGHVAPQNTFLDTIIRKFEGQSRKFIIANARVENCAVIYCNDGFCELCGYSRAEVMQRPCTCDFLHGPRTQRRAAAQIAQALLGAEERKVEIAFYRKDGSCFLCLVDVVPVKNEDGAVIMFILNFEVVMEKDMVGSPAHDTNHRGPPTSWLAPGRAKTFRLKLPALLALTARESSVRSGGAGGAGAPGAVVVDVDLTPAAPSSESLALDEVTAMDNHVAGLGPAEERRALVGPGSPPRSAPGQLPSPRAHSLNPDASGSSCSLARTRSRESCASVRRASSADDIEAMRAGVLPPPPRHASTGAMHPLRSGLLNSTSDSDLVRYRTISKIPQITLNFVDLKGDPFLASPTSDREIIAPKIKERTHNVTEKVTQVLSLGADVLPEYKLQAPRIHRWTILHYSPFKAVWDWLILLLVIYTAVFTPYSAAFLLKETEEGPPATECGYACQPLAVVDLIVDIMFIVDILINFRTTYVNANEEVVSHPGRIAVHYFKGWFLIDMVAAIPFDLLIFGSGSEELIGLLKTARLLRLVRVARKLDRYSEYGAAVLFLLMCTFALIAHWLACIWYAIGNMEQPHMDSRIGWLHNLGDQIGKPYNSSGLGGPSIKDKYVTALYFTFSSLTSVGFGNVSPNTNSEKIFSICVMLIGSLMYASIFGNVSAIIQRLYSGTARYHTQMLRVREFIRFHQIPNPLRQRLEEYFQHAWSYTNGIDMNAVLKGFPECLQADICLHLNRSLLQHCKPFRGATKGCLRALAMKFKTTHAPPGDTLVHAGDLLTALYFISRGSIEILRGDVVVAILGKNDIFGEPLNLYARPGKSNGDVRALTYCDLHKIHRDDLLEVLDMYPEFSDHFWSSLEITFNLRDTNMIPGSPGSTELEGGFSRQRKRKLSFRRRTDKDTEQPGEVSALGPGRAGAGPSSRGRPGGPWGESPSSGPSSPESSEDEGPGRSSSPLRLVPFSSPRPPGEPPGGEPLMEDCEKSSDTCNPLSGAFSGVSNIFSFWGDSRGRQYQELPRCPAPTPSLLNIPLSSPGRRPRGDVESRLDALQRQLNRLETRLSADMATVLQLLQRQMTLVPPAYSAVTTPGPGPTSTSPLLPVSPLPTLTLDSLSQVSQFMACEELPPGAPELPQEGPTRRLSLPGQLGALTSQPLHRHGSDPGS
KCNK9 spec = tests whether Kir2.1 inhibitors also affect human KCNK9; inhibition, % at 10 µM; shares compounds with Kir21 block; KCNK9-expressing cells, ion flux inhibition; 320 tested, 5% active
Kir2-1 patch inh = inhibitors of mouse Kir2.1 potassium channel; shares compounds with Kir21 block; Kir2.1 cells, automated patch-clamp current inhibition; inhibition, % at 25 µM; 320 tested, 71% active; AID 463252
Numbers stand for hits; . = inactive; / = not tested or not shown. Most compounds without a hit are left out; they make up all but 2% or so of the library. Unless noted, the rule behind the calls is not given here.

SMILES	CHT inh	CHT PAM	Kir21 block	TAG inh	others
CSc1ccc(CN(C)CC(=O)NC(C)c2ccccc2)cc1 (stereo unspecified)	.	.	.	.
Cc1ccccc1Cn1c(=N)n(CC(O)c2ccco2)c2ccccc21 (stereo unspecified)	.	.	-5.9	.	hERG inh=50%;KCNK9 spec=.;Kir2-1 patch inh=.
COc1ccccc1NC(=O)COC(=O)Cc1c[nH]c2ccccc12	.	.	.	.
COc1cc([N+](=O)[O-])cc(/C=C2/SC(=S)N(Cc3ccccc3)C2=O)c1O	-5.76	.	.	/
Cc1cc(Cl)cc(Br)c1OCCCNCC(C)O (stereo unspecified)	.	.	-9.3	.	hERG inh=.;KCNK9 spec=.;Kir2-1 patch inh=39%
CCOc1ccc(N(C)S(=O)(=O)c2ccc(-c3cc(C)no3)s2)cc1	.	.	.	/
Cc1cc(C)nc(NC(=O)c2cc([N+](=O)[O-])cc([N+](=O)[O-])c2)n1	.	7.22	.	/
Cc1noc(C)c1S(=O)(=O)N(CC(=O)NC(C)c1ccccc1)c1ccc(C(C)C)cc1 (stereo unspecified)	.	.	.	/
CCOC(=O)C1C(=O)CC(C)(O)C(C(=O)OCC)C1c1ccc([N+](=O)[O-])cc1 (stereo unspecified)	.	.	.	.
CCOc1ccccc1/C=N/NC(=O)c1nnn(-c2nonc2N)c1CN1CCC(C)CC1	.	.	.	/
CCOc1cc(N2CCOCC2)c(OCC)cc1NC(=O)CSc1ncn[nH]1	.	.	.	.
Clc1ccc(-c2cc(C3CCNCC3)[nH]n2)cc1	.	.	-8.9	.	hERG inh=.;KCNK9 spec=.;Kir2-1 patch inh=.
Cc1nn(C(=O)c2cccc([N+](=O)[O-])c2)c(C)c1Sc1ccccc1	.	.	-4.3	.
Cc1ccc(NC(=O)c2ccc(Cn3cc(Cl)cn3)o2)c(C)c1	.	.	-10	.	hERG inh=.;KCNK9 spec=.;Kir2-1 patch inh=51%
O=S(=O)(c1ccc(NC(=S)N2CCN(c3ccc(O)cc3)CC2)cc1)N1CCOCC1	.	.	.	/
COc1cc(N(Cc2ccccc2)Cc2ccccc2)c2ncn(C(C)C)c2c1	/	/	/	.
CC(C)c1ccc(C(=O)NCCCNC(=O)c2cnccn2)cc1	.	.	.	/
O=C(/C=C/c1cccc(C(F)(F)F)c1)OCC(=O)N1CCN(c2ccccc2)CC1	/	/	/	.
CCN(CC)C(=S)SSC(=S)N(CC)CC	.	.	-4.5	.
COc1ccc(C(=O)NCC(=O)N2CC=C(c3ccccc3)CC2)cc1OC	/	/	/	.
CCOC(=O)N1CCC(NC(=O)c2oc3c(C)c(C)ccc3c2C)CC1	.	.	.	.
CCCN(CCC)S(=O)(=O)c1ccc(Cl)c(OC)c1	.	.	-6.2	.	hERG inh=.;KCNK9 spec=.;Kir2-1 patch inh=32%
O=C(CCc1ccccc1)N[C@@H]1c2ccccc2CC[C@H]1OCc1ccccc1	/	/	/	.
CCN(CC)c1nc2c(c(=O)[nH]c(=O)n2C)n1Cc1ccccc1	.	.	.	.
Cc1cccc(-n2ccnc2CN2CCN(C(C)C)C(CCO)C2)c1 (stereo unspecified)	.	.	.	.
SMILES	CHT inh	CHT PAM	Kir21 block	TAG inh	others
CCCCCCCn1c(=N)n(CC(O)c2ccco2)c2ccccc21 (stereo unspecified)	.	.	-5.9	.	hERG inh=70%;KCNK9 spec=.;Kir2-1 patch inh=.
Cc1cccc(N2C(=O)c3ccc(C(=O)Nc4c[nH]c(=O)[nH]c4=O)cc3C2=O)c1	.	.	.	.
CCOc1nc(C)cc(C)c1S(=O)(=O)c1ccc(Cl)cc1	.	.	-6.4	.	hERG inh=.;KCNK9 spec=.;Kir2-1 patch inh=.
NC(=O)N/N=C/c1ccccc1OC(=O)c1ccccc1Br	.	.	.	.
Cc1cccc2c3c([nH]c12)CCN(C)C3	-5.8	.	.	/
COC(=O)[C@]1(C)N[C@H](CN(C)S(=O)(=O)c2ccc(F)cc2)[C@@H]2C(=O)N(C)C(=O)[C@@H]21	/	/	/	.
COc1ccc(Cc2nnc(SCC(=O)Nc3ccc(C)cc3)n(N)c2=O)cc1	.	.	.	58.9
O=C(Cn1ccc(=O)[nH]c1=O)c1ccc([N+](=O)[O-])o1	/	/	/	.
CC(=O)c1ccccc1OCCCOc1cccc2cccnc12	.	.	.	.
CC(C)n1cnc2c(N(C)c3ccccc3)nc(N(CCN(C)C)Cc3ccccc3)nc21	.	.	-6.8	52
Cc1onc(-c2ccccc2Cl)c1C(=O)c1ccccc1	.	.	-6.4	.	hERG inh=.;KCNK9 spec=.;Kir2-1 patch inh=11%
CSc1ccc(NC(=O)NCCCN2CCC(Cc3ccccc3)CC2)cc1	.	.	-6	/	hERG inh=75%;KCNK9 spec=.;Kir2-1 patch inh=20%
O=C(/C(=C/c1ccccc1)n1cncn1)c1ccc(Cl)cc1Cl	.	.	-13	/
CN(C)C(=O)c1ccc(NC(=O)COC(=O)C2(c3ccccc3)CCCC2)cc1	/	/	/	.
Cc1ccc(C2(CCNCc3ccco3)CCOC(C(C)C)C2)cc1 (stereo unspecified)	.	.	-4.28	.
NC(=S)NN=Cc1nccc2ccccc12	/	/	/	.
CSc1ccc(CN2CCC(CO)(CCOc3ccccc3)CC2)cc1	.	.	-5.8	/	hERG inh=73%;KCNK9 spec=.;Kir2-1 patch inh=7.3%
Cc1c(Cl)cccc1Nc1nc(NCCO)c2ccccc2n1	.	.	-9.5	.	hERG inh=.;KCNK9 spec=.;Kir2-1 patch inh=31%
COc1ccc(C(CCNCc2ccccc2)c2ccc(F)cc2)cc1 (stereo unspecified)	.	.	-12	/
CCOC(=O)c1c(CSc2ccc(C)cc2)n(C)c2cc(Br)c(O)c(CN(C)C)c12	.	.	.	.
O=C(C[C@H]1C[C@H](C(=O)N2CCCCC2)[C@@]2(CCc3ccccc3)c3[nH]c4cc(-c5ccco5)ccc4c3CCN2C1=O)NCc1cccc(C(F)(F)F)c1	/	/	/	58
O=C(NNC(=O)c1cccs1)Nc1cccc(Cl)c1	.	.	.	.
Cc1ccc(SC[C@H](C)CN2CC[C@H](C)CCC2=O)cc1	.	.	-4.7	.
Nc1nc(SCc2ccccc2)c2ncn(Cc3ccccc3)c2n1	/	/	/	.
CCOC(=O)/C=C/S(=O)(=O)c1ccc(NC(C)=O)cc1	-5.5	.	.	/
SMILES	CHT inh	CHT PAM	Kir21 block	TAG inh	others
COc1cc(C)ccc1OCCCCNCc1ccccc1	.	.	-5.8	.	hERG inh=.;KCNK9 spec=.;Kir2-1 patch inh=37%
CCOC(=O)c1nn(-c2ccc(Cl)cc2)c2nnc(Cc3ccccc3)c(=O)n12	.	.	.	/
CCOC(=O)c1cn2nc(N3CCCCC3)ccc2n1	.	.	.	.
CCN1C(c2ccc(F)cc2)=CS/C1=C(\C#N)c1nnc2n1-c1ccccc1SC2	.	.	.	/
Cc1cc(C)c2nc(N(CCCN(C)C)C(=O)c3ccc4c(c3)OCCO4)sc2c1	.	.	-6.4	.	hERG inh=66%;KCNK9 spec=.;Kir2-1 patch inh=.
COc1cccc(N=Nc2ccc(O)c3ncccc23)c1	.	.	.	/
COc1cc(CNCc2ccc(Br)cc2)cc(OC)c1	.	.	-7.5	/	hERG inh=.;KCNK9 spec=.;Kir2-1 patch inh=72%
S=C1NC[C@H](c2ccccc2)N1CCCCC1CCCCC1	.	.	.	.
CCNCc1cc(Cl)c(OCc2ccccc2)c(OCC)c1	.	.	-7	.	hERG inh=.;KCNK9 spec=.;Kir2-1 patch inh=47%
